Test results taken from PubChem BioAssay AID1159580 (chemical genetic matrix, 2015).
“And” between values parts separate entries of the source, which are not always exact repeats. Equal entries are not always repeated. Among all 5,500 compounds or so, about 2,000 (36%) were called active. Inconclusive results (about 18%) are left out. Rule as the data show it: active = normalized growth mostly below about 0.91 (no sharp cut-off); inconclusive = no clear call, values can overlap the other calls; inactive = mostly above about 0.92. The list shows a part of the results.

Experiment: chemical genetic growth profiling, strain panel (AID 1159580);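 also: tested at 20 µM; growth read once vehicle control cultures reached saturation at 30 °C; 1 = growth at the plate median or of vehicle wells; lower values mean less growth of the strain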
Details: S. cerevisiae deletion strains, growth OD

Measured: normalized growth

CC12CCC3C(CC3(C)C)C(C)(CCC1=O)O2 (stereo unspecified)
inactive: locus YAL021C, strain ccr4, active compounds read low 1.04 | locus YAL026C, strain drs2, active compounds read low 1.01 | locus YAL030W, strain snc1, active compounds read low 0.994 | locus YBL061C, strain skt5, active compounds read low 0.99 | locus YBR009C, strain hhf1, active compounds read low 1.01 | locus YBR021W, strain FUR4, active compounds read low 1.01 | locus YBR023C, strain chs3, active compounds read low 0.996 | locus YBR171W, strain sec66, active compounds read low 0.985 | locus YBR229C, strain ROT2, active compounds read low 1.01 | locus YBR231C, strain swc5, active compounds read low 0.983 | locus YBR279W, strain paf1, active compounds read low 1.02 | locus YCL011C, strain gbp2, active compounds read low 1.01 | locus YCL016C, strain dcc1, active compounds read low 1.01 | locus YCL029C, strain bik1, active compounds read low 1.03 | locus YCL061C, strain MRC1, active compounds read low 1.01 | locus YCL069W, strain vba3, active compounds read low 1 | locus YCR088W, strain abp1, active compounds read low 0.981 | locus YDL005C, strain med2, active compounds read low 0.972 | locus YDL035C, strain GPR1, active compounds read low 1.01 | locus YDL040C, strain nat1, active compounds read low 0.99 | locus YDL074C, strain BRE1, active compounds read low 1.07 | locus YDL101C, strain DUN1, active compounds read low 1.02 | locus YDL185W, strain tfp1, active compounds read low 1.02 | locus YDL192W, strain arf1, active compounds read low 1.01 | locus YDR001C, strain nth1, active compounds read low 0.986 | locus YDR069C, strain doa4, active compounds read low 1.01 | locus YDR101C, strain arx1, active compounds read low 0.983 | locus YDR137W, strain rgp1, active compounds read low 0.977 | locus YDR159W, strain sac3, active compounds read low 0.982 | locus YDR162C, strain NBP2, active compounds read low 1.03 | locus YDR195W, strain ref2 0.934 | locus YDR297W, strain sur2, active compounds read low 1.01 | locus YDR318W, strain mcm21, active compounds read low 1.03 | locus YDR334W, strain swr1, active compounds read low 1 | locus YDR335W, strain msn5, active compounds read low 1 | locus YDR388W, active compounds read low 1.01 | locus YDR392W, strain spt3, active compounds read low 0.939 | locus YDR502C, strain sam2, active compounds read low 1.04 | locus YEL003W, strain gim4, active compounds read low 0.995 | locus YEL037C, strain rad23, active compounds read low 1.01 | locus YEL061C, strain CIN8 (second series), active compounds read low 0.992 | locus YEL061C, strain CIN8, active compounds read low 1.01 | locus YER015W, strain faa2, active compounds read low 1 | locus YER016W, strain bim1, active compounds read low 0.988 | locus YER110C, active compounds read low 1.02 | locus YER111C, strain swi4, active compounds read low 0.987 | locus YER155C, strain BEM2 (second series), active compounds read low 0.967 | locus YER155C, strain BEM2, active compounds read low 1.01 | locus YER167W, strain BCK2, active compounds read low 1 | locus YFR010W, strain ubp6, active compounds read low 1.01 | locus YGL078C, strain dbp3, active compounds read low 1.01 | locus YGL086W, strain mad1, active compounds read low 1.01 | locus YGL167C, strain pmr1, active compounds read low 0.99 | locus YGL173C, strain kem1, active compounds read low 0.999 | locus YGL227W, strain vid30, active compounds read low 0.989 | locus YGL240W, strain doc1, active compounds read low 0.943 | locus YGL248W, strain PDE1, active compounds read low 1.05 | locus YGL253W, strain hxk2, active compounds read low 1.02 | locus YGR078C, strain PAC10, active compounds read low 1.04 | locus YGR135W, strain pre9, active compounds read low 1.05 | locus YGR252W, strain gcn5, active compounds read low 1.07 | locus YHR013C, strain ard1, active compounds read low 1.01 | locus YHR027C, strain rpn1, active compounds read low 0.988 | locus YHR030C, strain SLT2, active compounds read low 1.01 and 1.05 | locus YHR079C, strain IRE1 (second series), active compounds read low 1.02 | locus YHR079C, strain IRE1, active compounds read low 1.03 | locus YHR094C, strain hxt1, active compounds read low 1.01 | locus YHR129C, strain ARP1, active compounds read low 1.01 | locus YHR142W, strain chs7, active compounds read low 1 | locus YHR200W, strain rpn10, active compounds read low 1.02 | locus YIL066C, strain RNR3, active compounds read low 1.01 | locus YIL073C, strain SPO22, active compounds read low 1.08 | locus YIL125W, strain kgd1, active compounds read low 1 | locus YIR030C, strain dcg1, active compounds read low 1.02 | locus YJL092W, strain hpr5, active compounds read low 0.997 | locus YJL095W, strain BCK1 (second series), active compounds read low 1.01 | locus YJL095W, strain BCK1, active compounds read low 1.06 and 1.04 | locus YJL115W, strain asf1, active compounds read low 0.976 | locus YJL129C, strain trk1, active compounds read low 0.991 | locus YJL134W, strain LCB3, active compounds read low 1.02 | locus YJL154C, strain vps35, active compounds read low 0.991 | locus YJL164C, strain tpk1, active compounds read low 1.04 | locus YJL166W, strain qcr8, active compounds read low 0.984 | locus YJL168C, strain set2, active compounds read low 1.01 | locus YJL187C, strain SWE1 (second series), active compounds read low 1.04 | locus YJL187C, strain SWE1, active compounds read low 1
